Source: the supplement of paper PMC12340641
Where a name gives a salt, the structure may show the parent alone.

Assays:
[1] = target: IKZF1 (dCK*-IKZF1 fusion in HEK293FT) (UniProt Q13422); assay: inhibition of IKZF1 HTRF signal (DMSO = 0%, pomalidomide 10 uM = 100%); higher = lower IKZF1 protein level; settings: compound concentration: 5 uM, overnight (~20 h)
Outline: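 Percent inhibition of IKZF1 signal was calculated per plate with vehicle and a reference degrader as anchors. The anchors were 0% for vehicle and 100% for the degrader, applied to background-subtracted 665/620 nm time-resolved FRET ratios from a commercial HTRF total-IKZF1 kit. Signal came from HEK293FT cells stably expressing an IKZF1 fusion, treated overnight at 37 °C with 5 μM compound in single wells of 384-well plates.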

HEK293FT dCK*-only = assay: relative growth in counter assay (no AraC = 100%, AraC + DMSO = 0%); higher = more growth rescue independent of IKZF1; settings: compound concentration: 5 uM; AraC concentration: 0.3 uM; overnight pretreatment + 4 days AraC
Outline: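 Nuclei were counted by imaging after Hoechst 33342 staining on day 5, in HEK293FT cells (300/well, 384-well) expressing only an engineered kinase construct. Compound at 5 μM went in 2 h after seeding, followed after overnight at 37 °C by a nucleoside suicide substrate at 0.3 μM plus medium for 4 days. Per plate, wells lacking suicide substrate defined 100% and those with substrate plus vehicle defined 0%.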

HEK293FT dCK*-IKZF1 = assay: relative growth recovery (pomalidomide 10 uM = 100%, DMSO = 0%); higher = more growth rescue (IKZF1 fusion degradation); settings: compound concentration: 5 uM; AraC concentration: 0.3 uM; overnight pretreatment + 4 days AraC
Outline: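 Means of duplicates from different days are given for growth recovery, normalised per plate against a reference degrader and vehicle. The reference degrader set the 100% level and vehicle the 0% level. HEK293FT cells stably expressing a deoxycytidine kinase–IKZF1 fusion (300/well, 384-well) received 5 μM compound 2 h after seeding and, after overnight at 37 °C, 0.3 μM of a nucleoside suicide substrate plus medium for 4 days. Nuclei stained with Hoechst 33342 were then counted by whole-well imaging on day 5.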

Chain of IKZF1 (dCK*-IKZF1 fusion in HEK293FT) (Q13422 whole entry, looked up, the tested form may be a part): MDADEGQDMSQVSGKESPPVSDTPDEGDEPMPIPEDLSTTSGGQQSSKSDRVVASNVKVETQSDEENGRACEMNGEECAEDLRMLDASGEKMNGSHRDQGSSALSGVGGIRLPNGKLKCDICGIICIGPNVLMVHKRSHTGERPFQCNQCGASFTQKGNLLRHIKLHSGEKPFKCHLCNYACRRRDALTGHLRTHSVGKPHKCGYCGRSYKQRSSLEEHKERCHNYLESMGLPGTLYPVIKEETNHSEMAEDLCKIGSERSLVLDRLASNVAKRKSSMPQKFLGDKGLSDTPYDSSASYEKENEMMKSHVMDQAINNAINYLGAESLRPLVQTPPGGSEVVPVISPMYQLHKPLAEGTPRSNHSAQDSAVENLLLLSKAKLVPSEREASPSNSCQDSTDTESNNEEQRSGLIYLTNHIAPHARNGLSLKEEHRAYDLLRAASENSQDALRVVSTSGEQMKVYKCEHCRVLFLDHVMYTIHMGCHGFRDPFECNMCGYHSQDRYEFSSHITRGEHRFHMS

Compound	inhibition of IKZF1 HTRF signal [1] [%]	relative growth in counter assay (HEK293FT dCK*-only) [%]	relative growth recovery (HEK293FT dCK*-IKZF1) [%]
CO[C@H]1/C=C/O[C@@]2(C)Oc3c(C)c(O)c4c(O)c(c(/C=N/N5CCN(C)CC5)c(O)c4c3C2=O)NC(=O)/C(C)=C\C=C\[C@H](C)[C@H](O)[C@@H](C)[C@@H](O)[C@@H](C)[C@H](OC(C)=O)[C@@H]1C	33.6	12.9	-2.5
COc1cc(/C=C/C(=O)CC(=O)/C=C/c2ccc(O)c(OC)c2)ccc1O [Curcumin]	-0.83	-25.9	-6.48
CN(C)C(=O)C(CCN1CCC(O)(c2ccc(Cl)cc2)CC1)(c1ccccc1)c1ccccc1 [Loperamide HCl]	3.48	-7.07	-1.04
O=C(O)C(O)Cc1ccc(O)c(O)c1 (stereo not drawn) [Sodium Danshensu]	-50.2	0.01	-0.76
Oc1cc(CNC(=S)/C=C/c2cc(O)c(O)c(Br)c2)cc(O)c1O	-32.2	-34.9	-11.9
Cc1nc(Nc2ncc(C(=O)Nc3c(C)cccc3Cl)s2)cc(N2CCN(CCO)CC2)n1 [Dasatinib]	-54.9	-29	-7.9
O=c1oc2c(O)c(O)cc3c(=O)oc4c(O)c(O)cc1c4c23	5.6	-6.38	-3
COC(=O)Nc1ccc(-c2nc(N3CCOCC3)c3cnn(C4CCN(C(=O)OC)CC4)c3n2)cc1	8.25	-9.33	-2.33
Cc1ccc(-c2ccc(C)cn2)nc1 [abametapir]	-30.6	4.64	0.52
Nc1ncnc2c1c(-c1cnc3[nH]ccc3c1)nn2C1CCCC1	-13.8	-33.6	-11.3
O=C(c1cccc(Cl)c1F)N1CCN(Cc2cccc(Nc3nccs3)n2)CC1	-54.8	-32.1	-11.2
